Assay results from PubChem BioAssay (NCI).
The panel holds about 83,000 compounds, 20% with a hit somewhere; the sample as a whole holds those more often.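 A percent growth of 40 corresponds to 60% growth inhibition; 0 means no net growth; -100 means all cells died. Active threshold: below 10.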 Unmarked numbers belong to inactive results. Active and inactive are the calls of the source.

How the values were obtained:
Assay in all cases: NCI-60 one-dose screen, 48 h (100 = growth as untreated, 0 = no growth, -100 = all killed)
Conditions in all cases: 10 µM unless noted
NCI-H23 lung = tested on: NCI-H23 lung
NCI-H226 lung = tested on: NCI-H226 lung
NCI-H322M lung = tested on: NCI-H322M lung
HOP-62 NSCLC = tested on: HOP-62 NSCLC
HOP-92 NSCLC = tested on: HOP-92 NSCLC
NCI-H522 lung = tested on: NCI-H522 lung
A549/ATCC NSCLC = tested on: A549/ATCC NSCLC
786-0 renal = tested on: 786-0 renal
COLO 205 colon = tested on: COLO 205 colon
NCI-H460 lung = tested on: NCI-H460 lung

Compound `COc1cc(/C=C/C(=O)c2ccc(Nc3nc(Nc4ccc(F)cc4)nc(Nc4ccc(Cl)cc4)n3)cc2)cc(OC)c1OC` has a growth (NCI-H23 lung) of 26.3%, a growth (NCI-H226 lung) of 61.1% and a growth (NCI-H322M lung) of 99.6%. It also gave a growth (HOP-62 NSCLC) of 82.1%, a growth (HOP-92 NSCLC) of 38% and a growth (NCI-H522 lung) of 62.2%. It also gave a growth (A549/ATCC NSCLC) of 53.1%, a growth (786-0 renal) of 66.4% and a growth (COLO 205 colon) of 78.5%.
`O=c1c2c3c(sc2n2c(-c4cc(-c5ccccc5)nn4-c4ccccc4)nnc2n1Cc1ccccc1)CCCC3` gave a growth (NCI-H23 lung) of 105%, a growth (NCI-H226 lung) of 99% and a growth (NCI-H322M lung) of 112%. It also gave a growth (HOP-62 NSCLC) of 95%, a growth (HOP-92 NSCLC) of 53.2% and a growth (NCI-H522 lung) of 45.9%. For the same compound, the growth (A549/ATCC NSCLC) was 101%, the growth (786-0 renal) was 95.9% and the growth (COLO 205 colon) was 86%.
`O=C(/C=C/c1c(Cl)nc2sccn12)c1nccs1` showed a growth (NCI-H23 lung) of 94.2%, a growth (NCI-H226 lung) of 83.4% and a growth (NCI-H322M lung) of 104%. The growth (HOP-62 NSCLC) was 88.2%, the growth (NCI-H460 lung) was 92.7% and the growth (HOP-92 NSCLC) was 63.8%. It also gave a growth (786-0 renal) of 102% and a growth (COLO 205 colon) of 104%.
Compound `COc1cc(C2NC(=O)c3ccccc3N2)ccc1OCCCCCOc1c(OC)cc(C2=NOC(c3cc(OC)c(OC)c(OC)c3)C2)cc1OC` (configuration not stated) has a growth (NCI-H23 lung) of 59.5%, a growth (NCI-H226 lung) of 71.5% and a growth (NCI-H322M lung) of 103%. For the same compound, the growth (HOP-62 NSCLC) was 95.1%, the growth (HOP-92 NSCLC) was 38.3% and the growth (NCI-H522 lung) was 56.3%. For the same compound, the growth (A549/ATCC NSCLC) was 67.5%, the growth (786-0 renal) was 95% and the growth (COLO 205 colon) was 108%.
`O=C(/C=C/c1ccc(Cl)nc1)c1ccc(Cl)cc1Cl` showed a growth (NCI-H23 lung) of 105%, a growth (NCI-H226 lung) of 103% and a growth (NCI-H322M lung) of 99.8%. The growth (HOP-62 NSCLC) was 106%, the growth (NCI-H460 lung) was 98% and the growth (HOP-92 NSCLC) was 110%. The growth (786-0 renal) was 86.8% and the growth (COLO 205 colon) was 111%.
For `CCCCCS(=O)(=O)Nc1ccc(C(=O)O)cc1`, the growth (NCI-H23 lung) was 102%, the growth (NCI-H226 lung) was 98.9% and the growth (NCI-H322M lung) was 97.3%. It also gave a growth (HOP-62 NSCLC) of 98.2%, a growth (HOP-92 NSCLC) of 105% and a growth (NCI-H522 lung) of 75.4%. For the same compound, the growth (A549/ATCC NSCLC) was 87.4%, the growth (786-0 renal) was 102% and the growth (COLO 205 colon) was 104%.
Compound `COc1cc(CCC[P+](c2ccccc2)(c2ccccc2)c2ccccc2)cc2c1OCO2` has a growth (NCI-H23 lung) of 19.1%, a growth (NCI-H226 lung) of 55.5% and a growth (NCI-H322M lung) of 79.4%. It also gave a growth (HOP-62 NSCLC) of 92.3%, a growth (HOP-92 NSCLC) of 25.3% and a growth (NCI-H522 lung) of 13.2%. For the same compound, the growth (A549/ATCC NSCLC) was 73.2%, the growth (786-0 renal) was 63.9% and the growth (COLO 205 colon) was 3.37% (active).
For `Oc1c(CN2CCCC2)cc(COCc2ccc(Br)cc2)c2cccnc12`, the growth (NCI-H23 lung) was 20.7%, the growth (NCI-H226 lung) was -0.576% (active) and the growth (NCI-H322M lung) was -5.34% (active). For the same compound, the growth (HOP-62 NSCLC) was -4.92% (active), the growth (NCI-H460 lung) was -21.8% (active) and the growth (HOP-92 NSCLC) was 27.6%. For the same compound, the growth (786-0 renal) was -8.02% (active) and the growth (COLO 205 colon) was 39.1%.
For `O=C(CCCCCCSc1nc(-c2ccccc2)cc(-c2ccc(Cl)cc2)n1)NO`, the growth (NCI-H23 lung) was -17.7% (active), the growth (NCI-H226 lung) was 2.23% (active) and the growth (NCI-H322M lung) was 21.3%. The growth (HOP-62 NSCLC) was -9.16% (active), the growth (HOP-92 NSCLC) was -7.58% (active) and the growth (NCI-H522 lung) was -15.8% (active). For the same compound, the growth (A549/ATCC NSCLC) was -23% (active), the growth (786-0 renal) was 1.46% (active) and the growth (COLO 205 colon) was 20.9%.
Work on `COc1cccc(-c2nn(-c3ccccc3)cc2-c2ccnc(NCCCNC(=O)c3ccccc3)c2)c1` yielded a growth (NCI-H23 lung) of 51.3%, a growth (NCI-H226 lung) of 61.4% and a growth (NCI-H322M lung) of 95.2%. For the same compound, the growth (HOP-62 NSCLC) was 53.6%, the growth (NCI-H460 lung) was 51.7% and the growth (HOP-92 NSCLC) was 41.5%. For the same compound, the growth (786-0 renal) was 40.2% and the growth (COLO 205 colon) was 35.2%.
Compound `CCN1C(=O)N(CC)C2Nn3c(s/c(=C4\C(=O)N(C)c5ccccc54)c3=O)=NC21` (configuration not stated) has a growth (NCI-H23 lung) of 44.3%, a growth (NCI-H226 lung) of 78.9% and a growth (NCI-H322M lung) of 75%. It also gave a growth (HOP-62 NSCLC) of 58.4%, a growth (NCI-H460 lung) of 22.6% and a growth (HOP-92 NSCLC) of 75.5%. The growth (786-0 renal) was 27.8% and the growth (COLO 205 colon) was 8.23% (active).
`O=C1c2cccc(NCCN=Cc3cc([N+](=O)[O-])ccc3O)c2C(=O)c2c(NCCN=Cc3cc([N+](=O)[O-])ccc3O)cccc21` was tested, and the growth (NCI-H23 lung) was 75%, the growth (NCI-H226 lung) was 77% and the growth (NCI-H322M lung) was 77%. The growth (HOP-62 NSCLC) was 55.4%, the growth (HOP-92 NSCLC) was 62.4% and the growth (NCI-H522 lung) was 45%. It also gave a growth (786-0 renal) of 82.6% and a growth (COLO 205 colon) of 55.9%.
